This is a sample that favours compounds with a hit; in the whole collection about 19% have one here.
TDP1 block = inhibitors of human tyrosyl-DNA phosphodiesterase TDP1; Q9NUW8; recombinant TDP1, AlphaScreen DNA substrate cleavage; Potency, µM (doses to about 130 µM), hits mostly inhibitors; hit rate 0.28% among 350,000; AID 485290; note: nearly all actives have a fitted effect of over 40% in size
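Compounds were preincubated with Tdp1 (1 nM final) for 15 min at room temperature before substrate (15 nM final) started a 5 min reaction; beads (10 ug/ml final) were then added for 10 min before AlphaScreen detection.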
Gal4-VP16 FLuc = counter-screen for ROR gamma inhibitors: Gal4-VP16 reporter; Drosophila S2 Gal4-VP16 UAS-luciferase, luminescence, 20 h; Potency, µM (top dose mostly 53.6 µM), usual class: inhibitors; hit rate 3.5% among 310,000;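 note: Gal4-VP16 expression switched on by copper sulfate through the metallothionein promoter; nearly all actives have a fitted effect of over 50% in size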
RORg inh = ROR gamma (mouse) transcription inhibition; P51450; Drosophila S2 Gal4-RORgamma UAS-luciferase reporter, 20 h; Potency, µM (highest dose often 53.6 µM), usual class: inhibitors; hit rate 5.4% among 310,000; AID 2551; note: nearly all actives have a fitted effect of over 60% in size
Target sequence (P51450 whole entry, looked up, the tested form may be a part): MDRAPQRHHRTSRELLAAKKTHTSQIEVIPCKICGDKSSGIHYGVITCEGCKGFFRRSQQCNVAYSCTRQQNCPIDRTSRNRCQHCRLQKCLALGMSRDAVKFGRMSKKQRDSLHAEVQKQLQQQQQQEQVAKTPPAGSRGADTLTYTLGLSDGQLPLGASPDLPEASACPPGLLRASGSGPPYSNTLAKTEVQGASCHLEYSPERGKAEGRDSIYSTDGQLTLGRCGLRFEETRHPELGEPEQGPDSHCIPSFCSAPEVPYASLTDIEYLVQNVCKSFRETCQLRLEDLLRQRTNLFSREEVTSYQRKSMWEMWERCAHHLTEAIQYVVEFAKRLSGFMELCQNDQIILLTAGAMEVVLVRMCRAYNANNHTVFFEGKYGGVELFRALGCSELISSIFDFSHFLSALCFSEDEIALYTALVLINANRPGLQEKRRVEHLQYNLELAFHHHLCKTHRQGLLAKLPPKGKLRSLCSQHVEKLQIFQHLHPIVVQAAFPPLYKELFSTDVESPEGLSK
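Using a luciferase readout, inhibitors were identified by reduced reporter activity in Drosophila cells coexpressing a copper-inducible Gal4–ROR gamma fusion and UAS-driven Photinus luciferase, incubated 20 hr after 700 uM copper sulfate.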
TDP1 cell CPT = DT40-hTDP1 cell growth loss with CPT; hit rate 12% among 420,000; Potency, µM (titrated, usually from 46.2 µM), most hits filed as inhibitors; chicken DT40 Tdp1-/-;hTDP1 cells + 20 nM CPT, ATP luminescence, 48 h; note: nearly all actives have a fitted effect of over 55% in size
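Chicken DT40 Tdp1-/- cells complemented with human TDP1, 400 cells/well, exposed to compounds plus 20 nM camptothecin for at least 48 h at 37 C; viability read as ATP content by CellTiter-Glo luminescence.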
TDP1 cell noCPT = qHTS for Inhibitors of human tyrosyl-DNA phosphodiesterase 1 (TDP1): qHTS in cells in absence of CPT. DT40 Tdp1-/- hTDP1 cells, no CPT, ATP luminescence, 48 h. Potency, µM (highest dose often 46.2 µM), usual class: inhibitors. hit rate 15% among 420,000. AID 686978, 2013; note: nearly all actives have a fitted effect of over 55% in size
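DT40 Tdp1-/-;hTDP1 cells, no CPT (DMSO vehicle only), 400 cells/well; compounds pin-transferred; ≥48 hr, 37 °C; CellTiter-Glo 30 min RT dark, luminescence read.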
Numbers stand for hits; . = inactive; ? = inconclusive; / = no result shown; [ ] = remark or other dose. Calls come from the whole dose curve; as a rule, active = well fitted curve in the direction sought with a large enough effect; inconclusive = small, poorly fitted or top-dose-only effect, or another doubt; inactive = no such curve, though single readings can be large; an effect the other way counts as inactive or inconclusive.

SMILES	TDP1 block	Gal4-VP16 FLuc	RORg inh	TDP1 cell CPT	TDP1 cell noCPT
N#Cc1cccc(NC(=O)N2CC[C@@]3(CCCN(C(=O)c4cccc(F)c4)C3)C2)c1	/	.	.	.	21µM
COc1ccc(C(=O)N/N=C/c2ccc(OC)c(COc3ccc(F)cc3F)c2)cc1	.	?	12.6µM	?	18.4µM
O=C(NC1=C(Nc2ccc(Cl)cc2)C(=O)c2ccccc2C1=O)c1ccccc1	.	?	14µM	23µM	16µM
COn1c(=O)c(-c2cccs2)[n+]([O-])c2ccccc21	.	.	.	16µM	12µM
N#CC(c1ccc(Cl)cc1)c1ccc2c(C(F)(F)F)cc(C(F)(F)F)nc2n1 (stereo not drawn)	.	?	.	0.65µM	0.58µM
COc1ccc(COc2ccc3c(C)cc(=O)oc3c2)cc1	.	.	.	?	?
CC(C)C(=O)NNC(=O)CSc1nnc(-c2ccccc2)c(-c2ccccc2)n1	.	/	/	.	.
Cc1ccc(C)c(NC(=O)/C(C#N)=C/c2ccc[nH]2)c1	.	.	.	18.4µM	.
O=C(NCc1ccccc1)c1ccc(CS(=O)(=O)Cc2ccc(F)cc2)o1	.	.	.	?	?
O=S(=O)(c1ccc(Cl)cc1)c1snnc1-c1ccccc1	.	?	?	5.17µM	4.11µM
Cc1cc(C)cc(OCCSc2nc3ccc(NC(=O)c4cccs4)cc3s2)c1	.	/	/	?	20.6µM
Cc1ccc(N2C(=O)CN(Cc3sccc3C)C2=S)cc1C	.	.	.	.	?
Cc1ncc(N=Nc2ccccc2Cl)c(-c2ccccc2)n1	.	.	.	?	?
CCc1ccc(NC(=O)CSc2nnc3[nH]c(=O)cc(-c4ccccc4)n23)cc1	.	/	/	?	.
CC(Sc1nnc(Nc2ccccc2)s1)C(=O)NC1CCCc2ccccc21 (stereo not drawn)	.	?	.	?	23.1µM
COc1ccc(C(CNC(=O)Cc2ccccc2Cl)N2CCCCC2)cc1 (stereo not drawn)	.	.	.	.	.
Cc1nc2cc(C)c(C)cc2o1	/	/	/	.	.
Cc1cc(C)c(N=Cc2c(O)n(-c3nccs3)c(=O)c3ccccc23)c(C)c1	.	.	.	?	16.4µM
CCOc1ccc(N2C(=O)CC(Sc3ncccn3)C2=O)cc1 (stereo not drawn)	.	?	?	18µM	?
O=C1CC(c2ccccc2)CC(O)=C1C=NC1CCCC1 (stereo not drawn)	.	.	?	.	.
Cc1cc(C)c2c(NC(=O)CCl)nn(C)c2n1	.	?	.	13µM	12µM
N#Cc1nc(-c2cccc(Cl)c2)oc1NCc1cccnc1	.	.	.	.	.
COc1ccc(NC(=O)CN2CCC(C)CC2)cc1	.	.	.	.	.
N/C(=N\O)c1ccc(N2CCN(c3ncccc3C(F)(F)F)CC2)nc1	.	.	.	?	18.4µM
O=C(Cc1ccc(S(=O)(=O)N2CCCCC2)cc1)NCc1ccc(Cl)cc1	.	/	/	29µM	.
SMILES	TDP1 block	Gal4-VP16 FLuc	RORg inh	TDP1 cell CPT	TDP1 cell noCPT
C[C@@H]1CC[C@]2(C(=O)O)CC[C@]3(C)C(=CCC4[C@@]5(C)C[C@@H](O)[C@H](O)[C@@](C)(CO)C5[C@H](O)C[C@]43C)C2[C@H]1C (stereo partly drawn)	.	?	?	/	/
CN(C)S(=O)(=O)N1CCC(Oc2ccc(C(=O)N3C[C@H]4CC[C@H]3C4)cc2)CC1	.	?	.	11.6µM	20.6µM
O=c1cc(CN2CCN(Cc3ccccc3)CC2)c2ccc(O)cc2o1	/	.	.	.	?
CC1=CC(C)(C)N(S(=O)(=O)c2ccc(F)cc2)c2ccccc21	.	.	.	26µM	?
CCOc1ccc(CCNC(=O)CCc2cn(Cc3ccc(F)cc3)c3ccccc23)cc1	.	/	/	?	21µM
CC(=O)Nc1ccc(S(=O)(=O)NCCSCc2ccc(Cl)cc2Cl)cc1	.	?	.	?	18µM
CCc1cccc(NC(=O)Nc2ccc3c(c2)N(C)C(=O)c2ccccc2S3)c1	.	/	/	?	23.1µM
CC(C)(C)c1ccccc1OCCCCN1CCCC1	.	.	.	?	?
C=CCn1c(-c2cccc(OC)c2)n[nH]c1=S	.	?	7.08µM	.	.
CC(C)C(C)NC(=O)CN1C(=O)NC2(CCCCCC2)C1=O (stereo not drawn)	.	.	.	.	.
O=C(O)c1ccccc1C(=O)NNc1ccc(Cl)cc1	.	.	.	.	.
c1ccc(-c2noc(-c3ccc4ccccc4c3)n2)cc1	.	25µM	3.5µM	.	.
Oc1ccc(C[C@H]2CN([C@@H](Cc3ccccc3)CN3CCCC3CN3C(=S)NC[C@@H]3Cc3ccccc3)C(=S)N2CC2CCCCC2)cc1 (stereo partly drawn)	/	/	/	?	16µM
COCCCn1cc(CN2CC(N3CCCC3)CS2(=O)=O)nn1 (stereo not drawn)	/	/	/	.	.
COCCCNC(=S)NNC(=O)c1ccc2c(c1)OCO2	.	.	.	.	.
CS(=O)(=O)c1ccc(C(=O)OCC(=O)NC(=O)C2CCCCC2)cc1[N+](=O)[O-]	.	?	11µM	9.2µM	?
CCCCn1cnc2c(c(-c3ccccc3)c(-c3ccccc3)n2Cc2ccco2)c1=N	.	.	.	.	.
COc1ccc(OCc2cc(C(=O)NC(C)c3cnn(C)c3)no2)c(Cl)c1 (stereo not drawn)	.	.	?	.	.
COC(=O)[C@@H]1C[C@H](NC(=O)c2cc(C(F)(F)F)ccc2Cl)CN1Cc1cccc(O)c1	/	/	/	.[9.04 µM]	.
COc1ccccc1OCCSc1nnc(CNC(=O)c2ccco2)n1C	/	.	.	.	.
COc1ccc(/C=N/Nc2nc(-c3cccnc3)nc3ccccc23)cc1OC	.	.	.	16µM	3.7µM
COc1ccc(C2CC(c3cccs3)=NN2C(=O)c2ccc(Br)o2)cc1 (stereo not drawn)	.	.	.	23µM	?
CCC1(C)Cc2c(sc3nnn(Cc4ccccc4Cl)c(=O)c23)CO1 (stereo not drawn)	.	.	?	?	16µM
CCc1ccc(Nc2n[n+](-c3ccccc3)c(-c3cccc(C)c3)s2)cc1	.	/	/	7.3µM	5.8µM
O=C(Nc1ccccc1)c1ccc(COc2ccccc2)cc1	.	.	.	.	.

High-throughput results (PubChem)
